# Assay results taken from PubChem BioAssay.
# For some of these results: Results with a measured potency or affinity are listed apart. The source made the active and inactive calls.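 How the source made its calls, unless noted: active means fluorescence ratio normalized to control raised more than 50% in primary screen plus both repeat runs; inactive means the rest.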
# What was measured:
# [1] = test system: TRPC4 beta (transient receptor potential cation channel C4), mouse; test: activators of mouse TRPC4 channel, confirmation, cell-based, Fluo4 calcium, HEK293 TRPC4beta/mu-opioid, duplicates, 10 µM (AID 2426); settings: Fluo4 calcium fluorescence, at 10 µM; hits give high values
# [2] = test system: transient receptor potential cation channel C4 beta (TRPC4), mouse; test: activators of mouse TRPC4 channel, confirmation, cell-based, second round, Fluo4, HEK293 TRPC4beta/mu-opioid, 1 µM (AID 2461;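 active means primary screen active and over 50% activation in each of two duplicate runs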); settings: Fluo4 calcium fluorescence, at 1 µM; hits give high values
# [3] = test system: TRPC4 (transient receptor potential cation channel C4 beta), mouse; test: positive allosteric modulators of mouse TRPC4, confirmation, cell-based, second round, Fluo-4, HEK293 TRPC4beta/mu-opioid, 1 µM (AID 2554;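 active means primary screen hit whose fluorescence ratio, in both repeats, exceeds the weak agonist control mean by 3 SD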); settings: DAMGO EC20, Fluo-4 calcium flux, at 1 µM; hits give high values
# [4] = test system: TRPC4 beta (transient receptor potential cation channel C4), mouse; test: positive allosteric modulators of mouse TRPC4, confirmation, cell-based, Fluo-4, HEK293 TRPC4beta/mu-opioid (AID 2555;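 active means primary screen hit whose calcium fluorescence ratio, in both repeats, exceeds the weak agonist control mean by 3 SD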); settings: DAMGO EC20, Fluo-4 calcium flux, at 10 µM; hits give high values
# [5] = target: Short transient receptor potential channel 4 (Mus musculus) (UniProt Q9QUQ5); test: inhibitors of mouse TRPC4 channel, confirmation, cell-based, Fluo4, HEK293 TRPC4beta/mu-opioid (AID 2636;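 active means calcium signal cut by more than 3 SD below the full-agonist control yet still positive, in both repeats and the earlier primary screen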); settings: DAMGO, Fluo4 calcium flux, at 10 µM; hits give high values
# [6] = target: Short transient receptor potential channel 4 (Mus musculus) (UniProt Q9QUQ5); test: inhibitors of mouse TRPC4 channel, confirmation, cell-based, second round, Fluo4, HEK293 TRPC4beta/mu-opioid, 1 µM (AID 2637;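 active means calcium signal ratio cut to more than 3 SD under the fully stimulated control mean yet still positive, in both repeats and the primary screen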;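 on inhibition: percent of integrated ratio relative to wells lacking test compound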); settings: Fluo4 calcium flux, DAMGO, at 1 µM; hits give high values
# [7] = target: Short transient receptor potential channel 4 (Mus musculus) (UniProt Q9QUQ5); test: mouse TRPC4 channel activators, dose response, cell-based, HEK293 TRPC4/mu-opioid, Fluo-4 calcium (AID 434937;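 active means primary screen activator hit with a dose response curve and TRPC4 channel activation at any tested dose; inactive means no activation, no dose response, or not a primary hit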)
# [8] = target: Short transient receptor potential channel 4 (Mus musculus) (UniProt Q9QUQ5); test: TRPC4 positive allosteric modulators, dose response, cell-based, HEK293 TRPC4/mu-opioid, Fluo-4 calcium, EC20 DAMGO (AID 434941;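 active means earlier screen potentiator hit that boosts the TRPC4 ion channel at some dose, with a dose response; inactive means no potentiation, no dose response, or not a prior hit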;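 further: calcium entry triggered by an EC20 dose of DAMGO at the co-expressed mu-opioid receptor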)
# [9] = target: Short transient receptor potential channel 6 (Mus musculus) (UniProt Q61143); test: inhibition of mouse TRPC6 channel, confirmation, selectivity assay for TRPC4 inhibitor project, cell-based, HEK293, membrane potential dye, duplicate (AID 434948;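 active means active in primary screen and both duplicates, each dropping signal beyond three positive-control SD with fluorescence still positive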); settings: HEK293 TRPC6, membrane potential dye fluorescence, at 10 µM, stimulated with maximal-effect acetylcholine; hits give high values
# [10] = target: Short transient receptor potential channel 6 (Mus musculus) (UniProt Q61143); test: activation of mouse TRPC6 channel, confirmation, selectivity assay for TRPC4 activator project, cell-based, HEK293, membrane potential dye, duplicate (AID 434950;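 active means membrane potential signal rise above negative control mean plus 3 SD in both duplicates, also active in the earlier TRPC4 screen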); settings: HEK293 TRPC6, membrane potential fluorescence, at 10 µM; hits give high values
# [11] = target: Short transient receptor potential channel 6 (Mus musculus) (UniProt Q61143); test: TRPC6 potentiation by TRPC4 potentiator hits, confirmation, selectivity assay for TRPC4 potentiator project, HEK293 cells, membrane potential dye, duplicate (AID 434952;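 active means compound raising the membrane signal above positive-control mean plus 3 SD in both repeats, and a primary screen hit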); settings: HEK293 TRPC6, membrane potential dye fluorescence, at 10 µM, maximal acetylcholine added after compound; hits give high values
# [12] = target: Short transient receptor potential channel 4 (Mus musculus) (UniProt Q9QUQ5); test: calcium flux activators in TRPC4/5HT1a cells, counter-screen for TRPC4 activator project, cell-based, second counter screen, HEK293 TRPC4/5HT1a, Fluo-4 (AID 434977;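 active means calcium signal rise above buffer-control mean plus 5 SD in both duplicates, and also a hit in the primary screen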); settings: Fluo-4 calcium flux, at 10 µM; hits give high values
# [13] = calcium flux inhibitors in TRPC4/5HT1a cells, confirmation, counter-screen for TRPC4 inhibitor project, cell-based, second counter screen, HEK293 TRPC4/5HT1a, Fluo-4 (AID 434978;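 active means primary screen active whose calcium signal fell more than 3 SD beyond the full-serotonin control mean in both duplicate plates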;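 on outcome: serotonin given first at submaximal then at maximal dose after compound preincubation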); settings: Fluo-4 calcium flux, at 10 µM, serotonin added to trigger calcium flux; hits give high values
# [14] = test system: TRPC4 (mouse), co-expressed with 5HT1a in HEK293; test: calcium flux potentiators in TRPC4/5HT1a cells, confirmation, counter-screen for TRPC4 potentiator project, cell-based, second counter screen, HEK293 TRPC4/5HT1a, Fluo-4 (AID 434979;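 active means signal rise over 3 SD above mean of control wells given weak agonist, in both repeats and first screen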); settings: Fluo-4 calcium flux, at 10 µM, serotonin added at its EC20 dose; hits give high values
# [15] = calcium flux activation in mu-opioid HEK293 cells, confirmation, counter-screen for TRPC4 activator project, cell-based, HEK293 mu-opioid receptor line (AID 449723;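 active means hit in primary screen, with calcium signal over 5 SD above buffer well mean in both duplicates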;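 further: counter screen cells carry the mu-opioid receptor alone and lack TRPC4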); settings: Fluo-4 calcium fluorescence, at 10 µM; hits give high values
# [16] = calcium flux enhancement in mu-opioid HEK293 cells, confirmation, counter-screen for TRPC4 allosteric potentiator project, cell-based, HEK293 mu-opioid receptor line (AID 449724;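 active means calcium signal rise more than 3 SD above the low-dose agonist control mean, in both duplicate plates and the primary screen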); settings: Fluo-4 calcium flux, at 10 µM, compound added before EC20 DAMGO stimulus; hits give high values
# Short transient receptor potential channel 4 (Mus musculus), sequence (Q9QUQ5 whole entry, looked up): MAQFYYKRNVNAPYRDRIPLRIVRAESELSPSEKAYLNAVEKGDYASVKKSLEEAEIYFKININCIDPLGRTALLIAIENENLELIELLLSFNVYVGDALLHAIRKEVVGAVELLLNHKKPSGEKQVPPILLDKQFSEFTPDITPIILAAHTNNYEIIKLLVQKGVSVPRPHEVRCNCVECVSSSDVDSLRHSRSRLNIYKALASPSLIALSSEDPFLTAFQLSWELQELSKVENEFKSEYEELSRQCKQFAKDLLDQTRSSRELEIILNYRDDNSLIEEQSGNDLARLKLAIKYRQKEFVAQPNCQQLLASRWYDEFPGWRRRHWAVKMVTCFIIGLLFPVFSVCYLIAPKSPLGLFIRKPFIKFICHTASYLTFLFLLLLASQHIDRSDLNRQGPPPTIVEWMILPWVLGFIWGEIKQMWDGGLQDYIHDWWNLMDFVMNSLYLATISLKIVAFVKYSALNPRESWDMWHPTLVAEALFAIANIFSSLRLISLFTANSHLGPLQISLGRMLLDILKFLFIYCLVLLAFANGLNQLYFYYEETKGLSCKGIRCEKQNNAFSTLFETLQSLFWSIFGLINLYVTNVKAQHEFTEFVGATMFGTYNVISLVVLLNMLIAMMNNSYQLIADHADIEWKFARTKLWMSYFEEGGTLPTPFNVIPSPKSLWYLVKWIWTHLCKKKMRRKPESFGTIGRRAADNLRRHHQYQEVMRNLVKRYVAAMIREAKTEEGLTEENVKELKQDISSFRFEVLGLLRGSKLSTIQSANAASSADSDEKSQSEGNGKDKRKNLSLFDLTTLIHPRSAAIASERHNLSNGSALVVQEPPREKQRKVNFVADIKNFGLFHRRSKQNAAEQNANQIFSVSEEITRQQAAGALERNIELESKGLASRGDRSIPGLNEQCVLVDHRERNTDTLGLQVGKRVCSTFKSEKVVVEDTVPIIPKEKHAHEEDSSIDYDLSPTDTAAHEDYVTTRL
# Short transient receptor potential channel 6 (Mus musculus), sequence (Q61143 whole entry, looked up): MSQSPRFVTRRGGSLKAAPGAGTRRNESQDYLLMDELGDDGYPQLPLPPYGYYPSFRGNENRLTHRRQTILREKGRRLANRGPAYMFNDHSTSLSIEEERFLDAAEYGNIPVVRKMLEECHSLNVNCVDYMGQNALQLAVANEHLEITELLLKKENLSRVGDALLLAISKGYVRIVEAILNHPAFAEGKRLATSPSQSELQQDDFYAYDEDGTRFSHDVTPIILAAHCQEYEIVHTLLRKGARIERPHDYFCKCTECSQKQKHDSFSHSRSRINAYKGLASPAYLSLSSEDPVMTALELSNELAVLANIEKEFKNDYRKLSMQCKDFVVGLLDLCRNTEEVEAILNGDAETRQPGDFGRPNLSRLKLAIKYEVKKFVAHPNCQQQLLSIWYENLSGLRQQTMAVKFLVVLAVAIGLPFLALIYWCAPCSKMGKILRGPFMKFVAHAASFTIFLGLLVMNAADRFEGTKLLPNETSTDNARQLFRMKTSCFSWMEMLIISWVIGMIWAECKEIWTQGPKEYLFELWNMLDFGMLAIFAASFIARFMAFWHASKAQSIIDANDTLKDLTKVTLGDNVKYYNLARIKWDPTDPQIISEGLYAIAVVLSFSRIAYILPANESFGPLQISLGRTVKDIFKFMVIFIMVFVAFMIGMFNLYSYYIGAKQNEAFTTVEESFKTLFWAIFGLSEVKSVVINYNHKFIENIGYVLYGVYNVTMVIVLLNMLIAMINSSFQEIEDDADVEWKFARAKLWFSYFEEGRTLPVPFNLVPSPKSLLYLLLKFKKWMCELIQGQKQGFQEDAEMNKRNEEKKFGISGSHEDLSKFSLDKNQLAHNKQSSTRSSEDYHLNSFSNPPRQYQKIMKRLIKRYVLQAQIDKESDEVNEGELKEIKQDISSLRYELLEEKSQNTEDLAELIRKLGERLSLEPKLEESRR
SMILES,outcome [1],outcome [2],outcome [3],outcome [4],inhibition [5],inhibition [6],outcome [7],outcome [8],outcome [9],outcome [10],outcome [11],outcome [12],outcome [13],outcome [14],outcome [15],outcome [16],outcome [6],inhibition [13]
O=C(O)c1ccc(N/N=C/c2ccc(-c3cccc(Cl)c3)o2)cc1,inactive,inactive,inactive,inactive,87% (active),42% (active),inactive,inactive,inactive,inactive,inactive,inactive,inactive,inactive,inactive,inactive,,
CCN(CC)CCN(C(=O)c1ccccc1OC)c1nc2ccc(F)cc2s1,inactive,inactive,inactive,inactive,84% (active),,inactive,inactive,inactive,inactive,inactive,inactive,inactive,inactive,inactive,inactive,inactive,
O=C(CCCSc1nc2ccccc2[nH]1)NCc1ccccc1Cl,inactive,inactive,inactive,inactive,88% (active),46% (active),inactive,inactive,inactive,inactive,inactive,inactive,,inactive,inactive,inactive,,27.7% (active)
CN(C)c1ccc([N+](=O)[O-])cc1C(=O)NCC(c1ccco1)N(C)C (configuration not stated),inactive,inactive,inactive,inactive,58% (active),,inactive,inactive,inactive,inactive,inactive,inactive,inactive,inactive,inactive,inactive,inactive,
CC(NC(=O)c1ccco1)C(c1cccs1)N1CCN(c2ccccc2)CC1 (configuration not stated),inactive,inactive,inactive,inactive,98% (active),51% (active),inactive,inactive,inactive,inactive,inactive,inactive,inactive,inactive,inactive,inactive,,
O=C(OCC(=O)N1CCc2ccccc2C1)c1cccc([N+](=O)[O-])c1,inactive,inactive,inactive,inactive,95% (active),47% (active),inactive,inactive,inactive,inactive,inactive,inactive,,inactive,inactive,inactive,,40.7% (active)
Cc1cc(C)c2[nH]c(=O)c(CN(Cc3cccnc3)C(=S)NCCCN(C)C)cc2c1,inactive,inactive,inactive,inactive,89% (active),60% (active),inactive,inactive,inactive,inactive,inactive,inactive,,inactive,inactive,inactive,,20.5% (active)
